Source: PubChem
Shown are actives, neighbours in structure and some others; about 7.4% of the full set was active somewhere.
SMN2 splice up: qHTS Assay for Enhancers of SMN2 Splice Variant Expression | HEK293 SMN2-luciferase splicing reporter, luminescence, 30-36 h | Potency, µM (series often up to 46.1 µM), most hits filed as activators | 2.8% of 210,000 active | AID 1458, 2008; note: nearly all actives have a fitted effect of over 55% in size
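qHTS luciferase splicing reporter: luminescence rises when SMN2 exon 7 is included in transfected HEK293 cells. Compound exposure lasted 30-36 h at 37C, with 4.5 mM final sodium butyrate as control, followed by a ONE-Glo read.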
NPC1 prom act: qHTS Assay for NPC1 Promoter Activators; Huh7 NPC1 promoter luciferase reporter, 24 h; Potency, µM (top dose mostly 9.22 µM), usual class: activators; 2.4% of 320,000 active; note: nearly all actives have a fitted effect of over 60% in size
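Luminescence from an NPC1 promoter-driven luciferase reporter in stably transfected Huh7 cells was measured after 24 h compound treatment at 37 °C, followed by 10 min ambient incubation with luciferase detection reagent.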
Rab9 promoter act: qHTS Assay for Rab9 Promoter Activators; Potency, µM (doses to about 9.22 µM), most hits filed as activators; 2.8% of 320,000 active; Huh7 Rab9 promoter-luciferase reporter, luminescence, 24 h; AID 485297, 2010; note: nearly all actives have a fitted effect of over 60% in size
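Huh7 reporter line, Rab9 promoter upstream of luciferase. Compound exposure 24 h at 37 °C in reduced-serum medium with 10% FBS. Read-out: luminescence.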
ELG1 genotox: qHTS screen for small molecules that induce genotoxicity in human embryonic kidney (HEK293T) cells expressing luciferase-tagged ELG1; HEK293T ELG1-luciferase reporter, luminescence, 16 h; Potency, µM (series often up to 46 µM), actives largely listed as activators; 1.3% of 330,000 active; AID 504466, 2011; note: nearly all actives have a fitted effect of over 60% in size
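Luminescence read-out: rising ELG1-luciferase signal, reflecting elevated ELG1 protein under genetic stress, flags genotoxic compounds. Cells were treated for 16 hr at 37 °C before ONE-Glo detection.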
FLuc modulator: qHTS profiling assay for firefly luciferase inhibitor/activator using purifed enzyme and Km concentrations of substrates (counterscreen for miR-21 project); Luciferin 4-monooxygenase (Photinus pyralis), P08659; purified FLuc, Km substrates, luminescence inhibition; Potency, µM (highest dose often 57.5 µM), most hits filed as inhibitors; 6.9% of 360,000 active; note: nearly all actives have a fitted effect of over 55% in size
Target sequence (P08659 whole entry, looked up): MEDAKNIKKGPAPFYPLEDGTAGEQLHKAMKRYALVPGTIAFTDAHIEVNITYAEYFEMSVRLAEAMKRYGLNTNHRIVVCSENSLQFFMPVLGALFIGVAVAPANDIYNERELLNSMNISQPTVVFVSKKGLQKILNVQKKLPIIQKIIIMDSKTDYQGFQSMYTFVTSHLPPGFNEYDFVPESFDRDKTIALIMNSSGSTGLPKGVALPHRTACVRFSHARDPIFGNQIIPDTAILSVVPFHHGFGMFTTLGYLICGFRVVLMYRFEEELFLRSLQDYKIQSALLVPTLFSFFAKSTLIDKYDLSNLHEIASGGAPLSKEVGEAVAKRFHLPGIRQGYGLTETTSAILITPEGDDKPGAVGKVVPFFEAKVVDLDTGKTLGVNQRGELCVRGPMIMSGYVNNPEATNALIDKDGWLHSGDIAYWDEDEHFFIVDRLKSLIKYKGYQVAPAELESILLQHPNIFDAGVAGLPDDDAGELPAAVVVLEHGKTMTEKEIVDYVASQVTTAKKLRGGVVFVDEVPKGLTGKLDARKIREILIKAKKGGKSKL
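Biochemical qHTS of compounds, final roughly 60 µM downward over six points, against 10 nM purified firefly luciferase using Km concentrations of substrates (10 uM D-luciferin, 10 uM ATP) in Tris acetate pH 7.5 buffer; luminescence output.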
A number is an active result; – = inactive; ? = inconclusive; · = no result given; [ ] = another dose, or the depositor's remark. Calls come from the whole dose curve; as a rule, active = well fitted curve in the direction sought with a large enough effect; inconclusive = small, poorly fitted or top-dose-only effect, or another doubt; inactive = no such curve, though single readings can be large; an effect the other way counts as inactive or inconclusive.

SMILES | SMN2 splice up | NPC1 prom act | Rab9 promoter act | ELG1 genotox | FLuc modulator
Cc1ccccc1CSc1nc2cccnc2n1Cc1ccc(C(=O)NCCc2cccs2)cc1 | · | · | · | · | 5.36µM
CS(=O)(=O)N1CCc2cc(C(=O)Nc3ccc(S(N)(=O)=O)cc3)ccc21 | – | · | · | · | –
O=C(Nc1ccc(SC(F)F)cc1)c1ccccc1F | 18µM | 2.5µM | 1.8µM | ? | 13µM
CCOc1ccc(-c2noc(CSc3nnc(-c4ccccc4)n3-c3ccccc3)n2)cc1 | – | · | · | · | –
CCc1ccc(OCC(=O)Nc2cc(S(=O)(=O)CC)ccc2O)cc1 | – | – | – | – | 24µM
CNC(=O)c1sc(-c2ccccc2)nc1C | – | – | – | ? | ?
O=C(NCCc1cccs1)c1ccc(Cn2c(SCc3cccc(F)c3)nc3cccnc32)cc1 | – | · | · | · | –
COc1cc(/C=C2\SC(=S)NC2=O)ccc1OS(=O)(=O)c1ccccc1 | – | – | – | – | ?
Cc1ccc(S(=O)(=O)Nc2ccc3nc(-c4cccc(Cl)c4)oc3c2)cc1 | · | · | · | · | –
O=C(Nc1ncc([N+](=O)[O-])s1)c1cccc([N+](=O)[O-])c1 | · | 0.0891µM | 0.1µM | ? | 0.675µM
CC(=O)c1cccc(OCC(=O)c2cc(C)n(-c3cc(C)on3)c2C)c1 | – | – | – | – | ?
CC[n+]1c(/C=C/c2ccc(OC)c(OC)c2)ccc2ccccc21 | · | – | – | 10.3µM | 3.38µM
COc1ccc(Oc2ccc(/C=C/C(=O)c3ccc(O)cc3)cc2[N+](=O)[O-])cc1 | – | – | – | – | 24µM
COc1ccc(Cl)cc1C(=O)O/N=C(\N)c1ccc(Cl)cc1 | – | – | – | – | 16.9µM
COc1ccc(F)cc1S(=O)(=O)N1CCCN(S(=O)(=O)c2cc(F)ccc2OC)CC1 | – | – | – | – | –[2.3 µM]
COC(=O)C/C=C/[C@@H](C)[C@@H](Cc1ccccc1Br)OC | – | · | · | · | ·
c1ccc(-n2ncc3c(NC4CCCCCC4)ncnc32)cc1 | · | 1.78µM | 1.78µM | ? | 2.69µM
O=[N+]([O-])c1ccc(N/N=C/c2cccnc2)cc1 | · | – | – | – | ?
CCOC(=O)CNc1c(-c2ccc(Cl)cc2)nc2cnccn12 | – | – | – | – | –
N/C(=N\OC(=O)c1ccco1)c1ccc(Br)cc1 | – | ? | ? | ? | 6.7µM
Cc1ccc2c(=O)cc(C(=O)Nc3ccc(S(=O)(=O)Nc4onc(C)c4C)cc3)oc2c1C | – | · | · | · | ?
Cc1nn(CC2CC2)c(=O)n1-c1ccccc1F | – | – | – | – | –
Cc1cccc(Oc2ccc(NC(=O)c3ccccc3C(=O)O)cc2)c1C | – | – | – | – | 19µM
O=C(Nc1nc(-c2cccs2)cs1)c1ccc(Cl)cc1 | – | – | – | ? | 11µM
COc1ccc(-c2nn(C)c3sc(C(=O)N4CCN(c5cc(Cl)ccc5C)CC4)cc23)cc1OC | – | · | · | · | –
SMILES | SMN2 splice up | NPC1 prom act | Rab9 promoter act | ELG1 genotox | FLuc modulator
O=[N+]([O-])c1ccc2nc(-c3ccc(OC(F)F)cc3)cn2c1 | · | 1µM | 1µM | ? | ?
O=C(/C=C/c1ccco1)Nc1ccc2nn(-c3ccccc3)nc2c1 | – | – | ? | – | –
COC(=O)Cc1ccc(NC(=O)c2ccccc2Cl)cc1 | – | – | – | – | 15.1µM
Cn1ncc(N=Cc2ccccc2)c1C(N)=O | · | – | – | – | –
COc1ccc(Cl)cc1N=Nc1ncc[nH]1 | – | · | · | · | ·
CCCN1CCC(=O)N([C@H](CSc2ccc(Br)cc2)c2ccccc2)CC1 | · | – | ? | – | 17µM
CC(=O)Nc1ccc2c(c1)nc1n2CCN(C2CCCCC2)C1 | 12.6µM | 3.55µM | 2µM | ? | 23.9µM
COC(=O)c1cc2oc(C)cc2n1Cc1ccc(Cl)cc1 | · | · | · | · | –
COc1cc2c(cc1OC)C(C)N(C(C)=O)CC2 (stereo not drawn) | 0.63µM | – | – | ? | –
CC1CC1C(=O)OCC(=O)NCc1ccccc1Cl (stereo not drawn) | – | – | – | – | –
C=CCC(CC=C)(CNC(=O)C(=O)Nc1ccc(Br)cc1)c1ccc(OC)c(OC)c1 | – | · | · | · | –
O=C(c1ccccc1Cl)n1nc(-c2cccnc2)nc1NCc1ccc(F)cc1 | – | · | · | · | –
O=C(NCCS(=O)(=O)NCCc1ccccc1)c1ccc2c(c1)OCO2 | · | 4.47µM | 3.16µM | 2.06µM | 12µM
COc1ccc(NC(=S)Nc2cc(C)[nH]n2)cc1Cl | · | ? | ? | – | 17µM
O=C(/C=C/Nc1ccc(F)c(Cl)c1)c1ccccc1 | · | ? | 3.5µM | 18µM | 2.4µM
O=C(NC1=NCCS1)c1cccc(N2C(=O)c3ccccc3C2=O)c1 | – | – | – | – | –
Cc1ccccc1NS(=O)(=O)c1ccc2[nH]cc(C(=O)NCCc3ccccc3)c(=O)c2c1 | · | – | – | · | ?
Cc1nc(N)nc2ccccc12 | –[9.22 µM] | · | · | · | ·
COc1ccc(-c2cn3nc(N4CCCC(C(=O)NCc5ccccc5Cl)C4)sc3n2)cc1 (stereo not drawn) | · | · | · | · | 9.5µM
